Source: ChEMBL document CHEMBL3988442, “University of Dundee, Small-Polar-MMV Screening Library” (2021)
For some assays here: Results with a measured potency or affinity are listed apart.

Key:
Parameters in all cases: scale not given: direction of the effect not stated beside the values
[1] = target: Protein translocase subunit SecA (Escherichia coli (strain K12)) (UniProt P10408); experiment: Assay to Identify E. coli SecA ATPase Inhibitors; assay type: functional; conditions: 30 µM
[2] = target: T1, Ubiquitin-activating enzyme e1, putative (Leishmania donovani (strain BPK282A1)) (UniProt E9BSI1); experiment: Leishmania donovani Ubiquitin Activating Enzyme (LdE1); assay type: functional; conditions: 30 µM
T1 sequence (whole entry): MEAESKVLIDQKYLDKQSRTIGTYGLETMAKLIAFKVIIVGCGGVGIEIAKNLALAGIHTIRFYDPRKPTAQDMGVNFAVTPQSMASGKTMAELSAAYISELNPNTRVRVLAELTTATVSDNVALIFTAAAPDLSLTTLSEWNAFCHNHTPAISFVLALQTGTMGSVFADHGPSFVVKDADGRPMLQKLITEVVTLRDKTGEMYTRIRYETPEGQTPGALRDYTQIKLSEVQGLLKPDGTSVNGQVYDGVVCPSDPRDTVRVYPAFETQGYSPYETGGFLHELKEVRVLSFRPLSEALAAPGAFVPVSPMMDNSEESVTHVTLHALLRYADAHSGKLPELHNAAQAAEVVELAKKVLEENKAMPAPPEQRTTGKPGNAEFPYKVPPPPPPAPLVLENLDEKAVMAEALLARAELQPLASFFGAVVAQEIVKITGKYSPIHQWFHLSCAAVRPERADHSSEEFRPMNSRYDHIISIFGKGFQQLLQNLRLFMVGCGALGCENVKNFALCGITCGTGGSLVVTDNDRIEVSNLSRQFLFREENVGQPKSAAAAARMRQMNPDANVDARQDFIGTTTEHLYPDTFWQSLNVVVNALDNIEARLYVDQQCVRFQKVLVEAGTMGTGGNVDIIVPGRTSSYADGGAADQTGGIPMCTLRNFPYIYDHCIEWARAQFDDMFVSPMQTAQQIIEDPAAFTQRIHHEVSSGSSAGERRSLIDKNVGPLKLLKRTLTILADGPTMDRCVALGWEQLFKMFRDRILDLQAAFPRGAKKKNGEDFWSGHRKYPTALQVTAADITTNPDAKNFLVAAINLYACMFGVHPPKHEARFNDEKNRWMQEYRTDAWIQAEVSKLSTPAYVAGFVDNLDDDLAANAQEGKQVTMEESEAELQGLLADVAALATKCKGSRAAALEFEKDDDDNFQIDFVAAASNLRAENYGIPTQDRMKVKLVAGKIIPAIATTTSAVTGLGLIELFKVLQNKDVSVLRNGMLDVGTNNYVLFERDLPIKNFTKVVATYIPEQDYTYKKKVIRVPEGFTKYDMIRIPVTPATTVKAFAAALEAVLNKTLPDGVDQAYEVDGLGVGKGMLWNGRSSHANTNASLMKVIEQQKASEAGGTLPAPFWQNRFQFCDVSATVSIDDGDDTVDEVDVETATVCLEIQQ

[3] = target: AMP-activated protein kinase, AMPK (Homo sapiens) (UniProt P54646+O43741+P54619+Q9UGJ0+Q9Y478+Q13131+Q9UGI9); experiment: AMP-dependent Kinase enzyme assay. An in vitro enzyme assay that detects ADP turnover that is directly proportional to AMPK activity. This uses naive AMPK that is activated during the assay with MK-8722; assay type: functional; conditions: 30 µM
[4] = target: Sialic acid-binding Ig-like lectin 9 (Homo sapiens) (UniProt Q9Y336); experiment: Hs-Siglec9 ALPHAscreen SOP 20170721; conditions: 10 µM
Sialic acid-binding Ig-like lectin 9 (Homo sapiens), sequence (Q9Y336 whole entry): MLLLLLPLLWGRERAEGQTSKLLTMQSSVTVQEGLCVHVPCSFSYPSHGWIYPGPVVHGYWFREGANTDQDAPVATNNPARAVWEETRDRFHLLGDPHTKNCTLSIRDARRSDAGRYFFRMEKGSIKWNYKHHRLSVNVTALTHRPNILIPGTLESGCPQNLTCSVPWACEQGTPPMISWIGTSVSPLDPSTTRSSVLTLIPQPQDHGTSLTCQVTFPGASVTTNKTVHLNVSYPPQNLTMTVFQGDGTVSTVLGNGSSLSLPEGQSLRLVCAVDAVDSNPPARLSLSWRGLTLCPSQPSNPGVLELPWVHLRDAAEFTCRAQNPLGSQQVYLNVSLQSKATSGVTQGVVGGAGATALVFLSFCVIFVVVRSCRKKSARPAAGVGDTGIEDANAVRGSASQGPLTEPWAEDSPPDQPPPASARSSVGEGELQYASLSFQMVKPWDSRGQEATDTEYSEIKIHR

Trypanosoma cruzi = experiment: Trypanosoma cruzi phosphomannomutase and mannose-1-phosphate guanylyltransferase assay; assay type: functional; conditions: 10 µM
[5] = target: T2, Arginase-2, mitochondrial (Homo sapiens) (UniProt P78540); experiment: in vitro enzyme assay to detect the production of urea directly proportional to the activity of Arginase II; assay type: functional; conditions: 33.3 µM; also: in the data most compounds retested in dose-response had high values
T2 sequence (whole entry): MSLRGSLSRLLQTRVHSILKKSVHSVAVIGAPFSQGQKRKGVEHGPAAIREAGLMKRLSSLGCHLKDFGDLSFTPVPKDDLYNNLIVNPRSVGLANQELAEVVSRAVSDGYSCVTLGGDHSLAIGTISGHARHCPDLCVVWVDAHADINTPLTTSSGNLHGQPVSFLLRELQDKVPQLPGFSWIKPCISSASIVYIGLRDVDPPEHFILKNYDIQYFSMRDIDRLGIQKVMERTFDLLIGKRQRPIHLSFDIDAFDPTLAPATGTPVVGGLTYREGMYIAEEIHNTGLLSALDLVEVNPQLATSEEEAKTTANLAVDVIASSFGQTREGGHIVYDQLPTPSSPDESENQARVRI

[6] = target: T3, Proteasome subunit beta (Trypanosoma cruzi) (UniProt O96673); experiment: Trypanosoma cruzi proteasome chymotrypsin-like activity (TcProtChymo) assay.; also: in the data most compounds retested in dose-response had high values; assay type: functional; conditions: 9.37 µM
T3 sequence (whole entry): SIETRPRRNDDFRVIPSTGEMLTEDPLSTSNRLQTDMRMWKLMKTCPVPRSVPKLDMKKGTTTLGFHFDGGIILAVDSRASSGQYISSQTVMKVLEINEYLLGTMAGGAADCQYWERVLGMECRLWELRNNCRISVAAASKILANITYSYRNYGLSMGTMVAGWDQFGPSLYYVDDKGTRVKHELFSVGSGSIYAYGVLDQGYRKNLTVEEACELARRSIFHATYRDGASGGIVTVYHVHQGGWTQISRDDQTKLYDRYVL

Homo sapiens = organism: Homo sapiens; experiment: To identify inhibition of the IFN signalling (Jak-Stat) pathway via expression of an eGFP reporter gene under the control of an IFN-stimulated response element (ISRE) containing MxA promoter.; assay type: functional; conditions: 30 µM
[7] = target: T4, Tyrosyl-tRNA synthetase, putative (Trypanosoma cruzi (strain CL Brener)) (UniProt Q4DSP6); experiment: Trypanosoma cruzi tyrosyl tRNA synthetase (TcYRS) _High Tyrosine SOP; assay type: functional; conditions: 30 µM; also: in the data most compounds retested in dose-response had high values
T4 sequence (whole entry): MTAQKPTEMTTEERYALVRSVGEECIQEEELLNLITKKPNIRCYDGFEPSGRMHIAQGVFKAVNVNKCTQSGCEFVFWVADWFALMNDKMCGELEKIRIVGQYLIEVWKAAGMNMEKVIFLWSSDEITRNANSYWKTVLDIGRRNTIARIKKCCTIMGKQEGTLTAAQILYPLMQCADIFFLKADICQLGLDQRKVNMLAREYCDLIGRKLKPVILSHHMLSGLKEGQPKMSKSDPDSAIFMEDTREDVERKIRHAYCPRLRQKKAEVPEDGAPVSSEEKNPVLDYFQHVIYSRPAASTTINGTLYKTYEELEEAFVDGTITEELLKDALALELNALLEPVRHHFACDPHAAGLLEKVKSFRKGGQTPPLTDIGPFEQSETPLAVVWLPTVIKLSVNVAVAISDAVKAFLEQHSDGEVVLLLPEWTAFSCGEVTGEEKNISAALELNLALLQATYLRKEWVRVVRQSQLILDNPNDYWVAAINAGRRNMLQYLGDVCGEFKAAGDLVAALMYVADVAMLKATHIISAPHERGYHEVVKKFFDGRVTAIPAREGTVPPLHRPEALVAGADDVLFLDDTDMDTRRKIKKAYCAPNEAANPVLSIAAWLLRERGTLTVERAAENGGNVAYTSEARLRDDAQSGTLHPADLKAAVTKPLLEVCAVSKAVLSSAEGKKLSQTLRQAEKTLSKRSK

[8] = target: T4, Tyrosyl-tRNA synthetase, putative (Trypanosoma cruzi (strain CL Brener)); experiment: Trypanosoma cruzi tyrosyl tRNA synthetase (TcYRS) SOP; assay type: functional; conditions: 30 µM
[9] = target: Chromo domain-containing protein 1 (Saccharomyces cerevisiae (strain ATCC 204508 / S288c) (Baker's yeast)) (UniProt P32657); experiment: ScCHD-1 Enzyme Inhibition Assay; assay type: functional; conditions: 30 µM; also: in the data most compounds retested in dose-response had high values
Chromo domain-containing protein 1 (Saccharomyces cerevisiae (strain ATCC 204508 / S288c) (Baker's yeast)), sequence (P32657 whole entry, the tested form may be a part): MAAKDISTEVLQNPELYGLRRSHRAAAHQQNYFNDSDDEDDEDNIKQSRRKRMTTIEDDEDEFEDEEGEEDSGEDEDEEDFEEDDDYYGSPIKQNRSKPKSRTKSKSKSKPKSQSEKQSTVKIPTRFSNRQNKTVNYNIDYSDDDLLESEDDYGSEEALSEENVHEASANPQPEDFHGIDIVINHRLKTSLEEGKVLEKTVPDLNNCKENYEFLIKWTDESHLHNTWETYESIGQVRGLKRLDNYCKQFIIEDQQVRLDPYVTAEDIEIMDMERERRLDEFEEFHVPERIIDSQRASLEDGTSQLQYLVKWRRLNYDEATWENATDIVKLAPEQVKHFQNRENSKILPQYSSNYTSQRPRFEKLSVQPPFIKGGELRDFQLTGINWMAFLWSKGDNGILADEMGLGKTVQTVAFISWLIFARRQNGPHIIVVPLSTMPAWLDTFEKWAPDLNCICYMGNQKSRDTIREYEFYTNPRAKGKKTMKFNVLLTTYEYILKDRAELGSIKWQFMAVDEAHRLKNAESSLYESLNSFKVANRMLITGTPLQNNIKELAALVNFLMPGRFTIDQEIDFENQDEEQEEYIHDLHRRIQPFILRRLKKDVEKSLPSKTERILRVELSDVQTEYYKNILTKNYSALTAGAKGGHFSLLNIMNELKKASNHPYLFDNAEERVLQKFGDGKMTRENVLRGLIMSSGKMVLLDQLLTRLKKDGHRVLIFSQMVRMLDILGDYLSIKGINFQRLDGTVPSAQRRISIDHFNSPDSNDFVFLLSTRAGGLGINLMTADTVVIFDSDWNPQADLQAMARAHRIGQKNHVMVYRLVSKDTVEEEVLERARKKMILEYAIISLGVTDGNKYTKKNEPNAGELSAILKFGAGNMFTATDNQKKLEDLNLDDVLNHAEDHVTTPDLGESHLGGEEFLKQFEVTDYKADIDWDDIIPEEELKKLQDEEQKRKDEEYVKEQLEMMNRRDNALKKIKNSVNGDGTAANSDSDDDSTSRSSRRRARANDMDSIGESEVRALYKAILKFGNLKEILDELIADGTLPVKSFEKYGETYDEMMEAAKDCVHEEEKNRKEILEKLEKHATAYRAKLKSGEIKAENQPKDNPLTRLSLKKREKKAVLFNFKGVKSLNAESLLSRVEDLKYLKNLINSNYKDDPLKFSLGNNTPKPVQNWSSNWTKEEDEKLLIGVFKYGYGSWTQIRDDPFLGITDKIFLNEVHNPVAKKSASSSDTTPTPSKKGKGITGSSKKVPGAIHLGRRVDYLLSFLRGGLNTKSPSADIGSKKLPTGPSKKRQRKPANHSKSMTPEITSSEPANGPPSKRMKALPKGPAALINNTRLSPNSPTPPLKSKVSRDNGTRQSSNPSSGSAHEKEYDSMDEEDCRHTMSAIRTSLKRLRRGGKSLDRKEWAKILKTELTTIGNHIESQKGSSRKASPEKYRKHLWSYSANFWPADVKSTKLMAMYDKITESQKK

Protein translocase subunit SecA (Escherichia coli (strain K12)), sequence (P10408 whole entry): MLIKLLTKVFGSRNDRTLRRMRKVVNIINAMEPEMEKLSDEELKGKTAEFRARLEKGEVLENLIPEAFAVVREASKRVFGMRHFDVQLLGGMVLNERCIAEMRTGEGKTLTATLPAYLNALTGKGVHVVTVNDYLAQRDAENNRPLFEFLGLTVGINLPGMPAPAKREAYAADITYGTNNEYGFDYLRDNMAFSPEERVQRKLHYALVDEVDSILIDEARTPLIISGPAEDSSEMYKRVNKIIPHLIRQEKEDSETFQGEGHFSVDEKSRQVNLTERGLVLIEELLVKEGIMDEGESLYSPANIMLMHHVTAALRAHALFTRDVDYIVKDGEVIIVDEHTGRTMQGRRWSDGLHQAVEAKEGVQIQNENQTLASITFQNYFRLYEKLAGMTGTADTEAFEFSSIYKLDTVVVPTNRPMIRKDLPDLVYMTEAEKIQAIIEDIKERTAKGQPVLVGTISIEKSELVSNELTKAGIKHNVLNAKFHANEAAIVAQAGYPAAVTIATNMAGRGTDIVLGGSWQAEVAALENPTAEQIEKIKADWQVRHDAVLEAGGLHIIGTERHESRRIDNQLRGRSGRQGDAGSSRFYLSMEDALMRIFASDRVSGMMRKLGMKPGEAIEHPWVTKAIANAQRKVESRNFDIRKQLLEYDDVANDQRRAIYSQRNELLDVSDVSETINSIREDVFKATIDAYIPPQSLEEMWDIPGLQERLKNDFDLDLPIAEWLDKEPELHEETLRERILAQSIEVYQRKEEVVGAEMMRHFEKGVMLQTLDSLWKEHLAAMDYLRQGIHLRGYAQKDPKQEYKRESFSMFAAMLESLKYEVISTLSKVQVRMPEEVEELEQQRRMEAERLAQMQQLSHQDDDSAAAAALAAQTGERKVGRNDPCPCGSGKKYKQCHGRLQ

SMILES	Percent Effect [1] [%]	Percent Effect [2] [%]	Percent Effect [3] [%]	Percent Effect [4] [%]	Percent Effect (Trypanosoma cruzi) [%]	Percent Effect [5] [%]	Percent Effect [6] [%]	Percent Effect (Homo sapiens) [%]	Percent Effect [7] [%]	Percent Effect [8] [%]	Percent Effect [9] [%]
O=C1CCCCN1Cc1cccc(NC(=O)N2CCSCC2)c1	-4.11	9.72	-6.98	26	2.43	8.83	12.1	8.32	6.32	12.8	-6.96
CC(NC(=O)Nc1cccnc1N1CCCC1)c1nncn1C (configuration not stated)	-3.96	5.41	-24	2.82	7.45	-2.81	-0.901	23.6	5.42	16.1	-9.41
CN(Cc1ccc(F)cc1)CC1(O)CCN(C(=O)c2ccccc2)C1 (configuration not stated)	-1.26	4.05	9.4	2.19	-8.1	1.16	9.98	15.7	2.15	6.49	13.1
Cn1ccnc1C(NCc1csc(Br)c1)c1ccccc1 (configuration not stated)	-4.88	21.6	3.42	17.4	4.92	1.66	13.8	12.7	12.9	30.5	-7.11
Cc1nc(CN2CCCC(NCCOc3ccccc3)C2)no1 (configuration not stated)	-2.53	2.53	-4.3	-3.12	-1.98	2.28	28.9	-12.5	2.46	-1.27	-6.02
CNc1cc(CCNC(=O)c2cccnc2)nc(-c2ccncc2)n1	-1.87	9.46	12.1	1.21	-6.13	2.09	12	-0.444	4.3	6.49	-5.16
CN(C)C(=O)NC1COC2(CCN(C(=O)Nc3ccccc3)CC2)C1 (configuration not stated)	5.37	18.7	1.41	-7.63	-3.54	0.699	8.72	3.6	-1.06	6.41	2.03
COc1cccc(S(=O)(=O)CCN2CCCCC2)c1	-3.72	8	-7.74	6.82	-5.94	1.56	22	20	2.73	8.64	-9.16
CC(=O)N1CCCC1c1cccc(Cc2ccc(F)cc2)n1 (configuration not stated)	-4.97	5.33	10.8	3.6	5.91	-0.233	5.37	15.6	4.25	8.97	1.18
CS(=O)(=O)CCC(=O)N1CCC2(CCCN(C3CCOCC3)C2=O)C1 (configuration not stated)	0.12	8.22	-3.26	6.39	1.19	-3.19	12.6	-2.62	6.25	13.6	-3.06
O=S1(=O)N=C(SCc2ccc(Cl)cc2)Nc2ccc(F)cc21	-2.41	-7.79	-5.17	-2.88	-1.08	1.94	13.8	21.9	-6.35	-8.97	-10.5
CCc1ncc2c(n1)CN(Cc1nc(-c3ccsc3)no1)CC2	-3.47	-18.4	-15.2	-3.23	-1.77	-0.719	7.02	-16.8	9.36	-1.24	8.2
Cc1ccc(CN2CCn3cc(CN(C)Cc4ccco4)nc3C2)o1	-4.77	15.6	-9.82	2.5	7.2	-9.68	16.2	7.34	4.23	11.5	-10.4
CCn1c(C)nnc1CN(C)C1CCN(CCCOC)C1 (configuration not stated)	-1.09	18.2	-9.12	4.71	3.82	6.11	11.7	-2.93	7.62	25.9	-10.1
CC(C)Oc1cccc(C(=O)C2CCCN(C(=O)c3ncn[nH]3)C2)c1 (configuration not stated)	-0.804	-2.7	-3.49	0.785	7.92	-1.91	21.6	3.35	6.88	12.2	-3.93
N#Cc1ccc(S(=O)(=O)NC(=O)C2CC2)c(C(F)(F)F)c1	-6.08	21.6	-10.9	20.8	4.81	-6.41	6.49	7.08	6.4	23.5	-7.62
CC(=O)NCCNC(=O)c1sc(-c2ccc(C)cc2C)nc1C	-2.37	10.8	-0.818	-4.19	-7.89	3.51	8.26	10.8	4.95	11	7.83
Cc1cnn(CCNCc2nc(Cc3ccccc3)no2)c1	-0.787	0	-3.33	-0.739	-1.32	5.75	5.51	13.2	5.39	7.32	2.72
O=C(C[C@@H]1COC[C@H]2CN(Cc3ccc(F)cc3)C[C@@H]12)N1CCOCC1	-9.06	17.3	-1.45	-0.881	-3.73	-10.4	7.58	7.29	-2.12	-5.13	-10.9
CC(Cn1cccn1)NC(=O)CCc1ccc(S(N)(=O)=O)cc1 (configuration not stated)	-7.11	18.2	-0.578	3.31	6.37	-2.74	7.03	11	6.67	23.5	-9.46
Cc1nc(NC2CCCC2)cc(C2CCN2C(=O)c2ccccc2)n1 (configuration not stated)	-6.88	4.05	3.55	0.412	3.16	-1.62	6.08	-2.7	1.07	3.9	-22.1
CCn1cnnc1CNC(=O)CCC(=O)c1ccc2c(c1)OCCO2	-8.9	16.2	-8.33	6.97	6.7	-10	15.3	11.5	10.3	23.5	-8.22
